Screening results (PubChem BioAssay)
HT1080-NT tox = qHTS for induction of synthetic lethality in tumor cells producing 2HG: qHTS for the HT-1080-NT fibrosarcoma cell line. Potency, µM (series often up to 46.1 µM), most hits filed as cytotoxic. 360,000 tested, 1.6% active. HT-1080-NT fibrosarcoma viability, CellTiter-Glo ATP luminescence, 48 h;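 further: NT is the 2HG producing partner of a matched IDH1 knockdown line; nearly all actives have a fitted effect of over 55% in size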
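Viability of the 2HG-overproducing fibrosarcoma line after 48 hours of compound exposure at 37 degrees C was determined by luminescence with CellTiter-Glo, and concentration-effect curves were then fitted and categorized.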
DT40 TDP1 no CPT = qHTS for Inhibitors of human tyrosyl-DNA phosphodiesterase 1 (TDP1): qHTS in cells in absence of CPT | DT40 Tdp1-/- hTDP1 cells, no CPT, ATP luminescence, 48 h | AID 686978, 2013 | Potency, µM (doses to about 46.2 µM), usual class: inhibitors | 420,000 tested, 15% active; further: nearly all actives have a fitted effect of over 55% in size
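Chicken DT40 Tdp1-/- cells stably complemented with human TDP1 were seeded at 400 cells/well with DMSO in place of 20 nM camptothecin. After compound pinning, cells grew at least 48 hr at 37 °C; viability read by CellTiter-Glo luminescence.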
DT40 TDP1 CPT = qHTS for Inhibitors of human tyrosyl-DNA phosphodiesterase 1 (TDP1): qHTS in cells in presence of CPT. Potency, µM (highest dose often 46.2 µM), usual class: inhibitors. 420,000 tested, 12% active. chicken DT40 Tdp1-/-;hTDP1 cells + 20 nM CPT, ATP luminescence, 48 h; further: nearly all actives have a fitted effect of over 55% in size
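Cell growth measured by CellTiter-Glo luminescence after a minimum 48 h, 37 C compound exposure with 20 nM CPT in Tdp1-knockout DT40 cells stably expressing hTDP1, seeded 400/well; qHTS titration format.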
HT1080 IDH1KD tx = qHTS for induction of synthetic lethality in tumor cells producing 2HG: qHTS for the HT-1080-IDH1KD cell line; HT-1080 IDH1 knockdown viability, ATP luminescence, 48 h; Potency, µM (top dose mostly 46.1 µM), hits mostly cytotoxic; 360,000 tested, 2% active
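Luminescent ATP read-out (CellTiter-Glo, 10 min at room temperature) after 48 h compound exposure at 37 °C gave viability of IDH1-knockdown HT-1080 cells. Activity was normalised to DMSO and cell-free wells, then fitted as concentration-response curves.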
IL-1B inflam inh = qHTS for Inhibitors of Inflammasome Signaling: IL-1-beta AlphaLISA Primary Screen. THP-1 LPS/ATP IL-1B secretion, AlphaLISA, 16 h; active compounds read low. activity change, % at 57.5 µM. 360,000 tested, 4.7% active; in the data active means activity change below about -50%; inconclusive means mostly about -30% to -49%
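Secreted IL-1B measured by AlphaLISA bead assay after 16 h compound exposure of THP-1 cells; compounds (final up to 57.5 uM) added 1 h before LPS (250 ng/mL) and ATP (1.25 mM) stimulation; lower signal means less secretion.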
Numbers stand for hits; i = inactive; ? = inconclusive; nt = no result given; ! = a repeat was not active; [ ] = another dose, or the depositor's remark. Rows were chosen to be rich in hits. Some 19% of all compounds tested hit in one or more screens of this group. Unless noted, the call rests on the fitted dose curve; in most records, active means well fitted curve in the direction sought with a large enough effect; inconclusive means small, poorly fitted or top-dose-only effect, or another doubt; inactive means no such curve, though single readings can be large; an effect the other way counts as inactive or inconclusive.

SMILES	HT1080-NT tox	DT40 TDP1 no CPT	DT40 TDP1 CPT	HT1080 IDH1KD tx	IL-1B inflam inh
CN1C(=O)N(C)C(=O)C(CCc2ccncc2)(Cc2ccc3c(c2)OCO3)C1=O	i	16.4µM	?	?	i
Clc1ccccc1Cl	nt	i	i	nt	nt
COc1ccc(CNCCc2c(C)[nH]c3ccc(OC(F)(F)F)cc23)c(OC)c1	21µM	1.8µM	4.6µM	23µM	-95
Oc1ccc2c3c1OC1C(O)CC[C@]4(O)C(C2)N(CC2CCC2)CC[C@]314 (some centres undefined)	nt	i	i	nt	nt
CC(C)(O)[C@@H]1[C@H]2OC(=O)[C@@H]1[C@]1(O)C[C@H]3O[C@]34C(=O)O[C@H]2[C@@]14C (tested in a mixture with another compound)	nt	i	i	nt	nt
CC(C)CN1CC[C@@]2(CCCN(C(=O)Oc3ccccc3)C2)C1	nt	i	i	nt	nt
CN1CCN(Cc2nc3ccccc3n2C)CC1	i	i	i	i	i
C[N+]1=Cc2cc3c(cc2CC1)OCO3	nt	i	i	nt	nt
CC1Cc2cc(S(=O)(=O)N(Cc3ccccc3)C(C)C)ccc2N1C(=O)C1CCC1 (centres undefined)	nt	21µM	?	nt	nt
Cc1ccc(S(=O)(=O)Oc2ccccc2C=C2C(=O)NC(=O)NC2=O)cc1	i	i	i	i	-55
C=C1C(=O)OC2CC3(C)OC3CCC(C)=CC(OC(C)=O)C12 (centres undefined)	i	2.6µM	2.3µM	15µM	-100
C[C@H]1CCC/C=C/[C@@H]2C[C@H](O)C[C@H]2[C@@H](O)/C=C/C(=O)O1	?	0.58µM	0.18µM	0.15µM	-54
COC(=O)[C@@H]1N=C(c2ccc(OC)cc2)O[C@]12C(=O)N(C)c1cccc(Cl)c12	i	i	i	i	i
O=c1[nH]c(=O)n(-c2ccc(F)cc2)c(O)c1/C=C1\C=Nc2ccccc21	i	i	i	i	i
O=c1[nH]c2ccccc2n1C1CCN(C(c2nnnn2-c2ccc3c(c2)OCCO3)C2CC2)CC1 (centres undefined)	?	7.3µM	13µM	?	i
O=C1NC(=O)N(c2ccccc2)C(=O)/C1=C\C=C\c1ccccc1	?	2.6µM	2.1µM	5.2µM	-98
COCCCn1c(N)c(C(=O)Nc2ccccc2)c2nc3ccccc3nc21	?	?	29µM	?	-76
CCOCN(C(=O)CCl)c1c(C)cccc1CC	i	?	?	i	-60
O=C(O)CCC1NCC2CC1CN1CCCCC21 (centres undefined)	nt	i	i	nt	nt
CCN1C[C@]2(COC)CC[C@H](OC)[C@@]34C5C[C@@H]6[C@@H](OC)C[C@@]7(OCO[C@@]7([C@@H](O)C23)[C@@H]14)C5[C@H]6OC (some centres undefined)	nt	i	i	nt	nt
O=C(c1cccn2c(=O)c3cc(Cl)ccc3nc12)N1CCC2(CC1)OCCO2	i	i	i	i	i
COc1cc(OC)c(NS(=O)(=O)c2cc(-c3cnc(C4CC4)o3)ccc2C)cc1Cl	nt	6.5µM	13µM	nt	nt
CCOc1ccc(NC(=O)c2cc3c(C)nn(-c4ccccc4)c3s2)cc1	nt	10.3µM	20.6µM	nt	nt
CCN1CCC(N(C)C2CCCCC2)CC1	i	i	i	i	i
CC(=O)OCC1=C(C(=O)O)N2C(=O)[C@@H](N)[C@H]2SC1	nt	i	i	nt	nt
Cc1cc(NC(=O)C(Cl)(Cl)Cl)no1	i	i	i	i	i
Cc1cc(C)cc(N2C(=O)NC(=O)/C(=C\C=C\c3ccco3)C2=O)c1	?	5.8µM	5.2µM	?	-86
COc1ccccc1N1C(=O)NC(=O)C2(Cc3cc(C)ccc3N(C)C2)C1=O (centres undefined)	i	i	i	i	i
CN(C)C(=O)Oc1ccc2c(c1)O/C(=C\c1cccc(Cl)c1)C2=O	i	i	i	i	-61
COc1cc2c3c(c1OC)Oc1ccc(cc1)C[C@H]1c4c(cc(OC)c(OC)c4Oc4ccc(cc4)C[C@@H]3N(C)CC2)CCN1C	i	18.4µM	16.4µM	i	i
